Among the data in ChEMBL document CHEMBL4513216, “Probing the Open Global Health Chemical Diversity Library for Multistage-Active Starting Points for Next-Generation Antimalarials” (ACS Infect Dis, 2020) are INHIBITION values, retold here.

Among all 69,000 compounds or so, about 8,600 (12%) showed an effect of 50% or more. Many of the other results were omitted from the sample, so strong results are more common in it than they were.

This experiment concerns Plasmodium berghei. Kind of experiment: Screen against P. berghei liver stage (PbLuc), transformed with Luciferase, at 10uM. Format: functional, HepG2. The settings on record: tested at 10 uM.
`O=C(NC1CC1)N1CCC2(CC1)CC(N1CCOCC1)c1ccccc12` (stereo unspecified): the INHIBITION stood at 43%.

As to `COCC(=O)N1CCC(c2nccnc2Oc2cccnc2C)CC1`, the INHIBITION turned out to be 50.4%. Next, `Cc1cccc(N2CCN(C(=O)Cc3ccccc3O)C(C)C2)n1` (stereo unspecified): 6.83%.

As for `Cc1nc(CN2CCN(C(=O)Cc3cccc(Cl)c3)CC2)no1`, the INHIBITION is on record as -2.04%. Turning to `C[C@@H]1CN(Cc2ccoc2)C[C@]12CCN(CC(=O)N(C)C)C2=O`, the INHIBITION is given as 23.5%. As for `Cc1nc(C2CCCN(S(C)(=O)=O)C2)sc1Br` (stereo unspecified), the figure is -7.66%. Next, `CC(C)(C)OC(=O)Cn1nc(C2CC2)cc(C(F)(F)F)c1=O`: 32%; `Cn1ccnc1CNC(=O)CC1CCCCO1` (stereo unspecified): 19.25%. As for `Cc1ccc(C(C)N(C)Cc2nc3c(cnn3C)c(=O)[nH]2)c(C)c1` (stereo unspecified), the figure is 8.315%; as for `O=C(NCC1CCCCC1)N1C[C@@H]2C[C@@H]1CN2`, 9.97%; as for `CCN(C)C[C@@H]1CN(S(=O)(=O)c2cccc(Cl)c2)C[C@@H]1CO`, 57.6%.

Regarding `O=c1[nH][nH]c2cn(-c3ccccc3)c(=O)n12`, the INHIBITION is on record as 63.7%. Next, `CN(C)c1ncccc1CN1CCOC(C(=O)Nc2ccccc2)C1` (stereo unspecified): 37.6%; `COc1cc2c(cc1C1CC(=O)NCc3nc(N(C)C)sc31)CCC2` (stereo unspecified): 27.6%; `O=C(Cc1ccc(F)cc1)N1CCCCC1c1ccn2ccnc2n1` (stereo unspecified): 7.39%.

For the compound `Cn1cnc2c1CCN(Cc1csc(-c3ccco3)n1)C2`, the INHIBITION is 5.8%. `COCCNC(=O)C(C)n1nc(-c2ccco2)cc(N)c1=O` (stereo unspecified): the INHIBITION is 42.6%. In the case of `O=C(c1ccnnc1)N1CCN2C[C@H](Oc3cccc(F)c3)C[C@H]2C1`, the INHIBITION is on record as 26.1%. Next, `c1ccc(-c2cnc3n2CCNC32CCNCC2)cc1`: -30.1%; `CC(C)CN1CCc2c(CN(C)Cc3ccco3)cncc2C1`: -15.2%. For `O=C(O)c1ccnc(-c2ccnc(NCCc3nc4c(s3)CCC4)n2)c1`, the INHIBITION is reported as 30.9%. For the compound `COc1ccc(NC(=O)c2ccc(CN3CC[C@H](O)C3)cc2)c(OC)n1`, the INHIBITION was found to be 26.7%. For the compound `Cc1nc(CN2C[C@@H]3CN(c4ncccn4)C[C@@H]3C2=O)cs1`, the INHIBITION was -12.1%. As for `Cc1cnn(CCNCC(=O)NC(c2ccccc2)c2ccccc2)c1`, the figure is -18.9%. Next, `CCN(CC)c1ncc(CNCC2CCCn3ccnc32)s1` (stereo unspecified): 30.8%; `CC(C)c1ccc2c(c1)CCCN2C(=O)CN(C)S(C)(=O)=O`: 48.3%; `Cc1nn(C)c(C)c1C1CCCN1C(=O)CCCc1ccccn1` (stereo unspecified): 23.4%. As for `O=C(NS(=O)(=O)Cc1ccc(F)cc1)C1CCc2ccccc21` (stereo unspecified), the figure is 11.7%; as for `Cc1cc(-c2cc(N)c(=O)n(CC(=O)NC3CCCCC3)n2)c(C)o1`, 13.835%; as for `C=Cn1ncc(CN2CCc3nc(-c4ccncc4)nc(O)c3C2)c1C`, 17.1%.

For `COc1ccnc(NC(=O)c2cscc2C)c1`, the INHIBITION is -28.3%. For `Cc1nc(C)n(CCNC(=O)C(C)n2ccnc2C(C)C)n1` (stereo unspecified), the INHIBITION was -23.7%.

On to `O=C(c1ccccc1F)N1C[C@@H]2COC[C@]2(COCc2cccnc2)C1`, for which the INHIBITION is recorded as 10%. Next, `O=C(c1cnccn1)N1CCN2C[C@H](OCc3ccccn3)C[C@H]2C1`: -0.182%; `Cc1ccc(N2CC3(CCN(Cc4nccn4C)C3)CC2=O)s1` (stereo unspecified): 15.9%. With `Cc1nccn1Cc1cccc(CNC(=O)c2ccn(C)c(=O)c2)c1`, the INHIBITION worked out at 53.8%.

For the compound `CN(C)C(=O)C1CN(Cc2nccs2)CCN(S(C)(=O)=O)C1` (stereo unspecified), the INHIBITION is 7.52%. As for `CC(C)C(=O)NCCNC(=O)CCOc1cccc(F)c1`, the figure is 48.45%; as for `COCC1(NC(=O)C(c2ccc(F)cc2)N(C)C)CCCC1` (stereo unspecified), 21.1%. Regarding `Cc1cccc(C(=O)N2C[C@@H]3OCCN(C(C)C)[C@@H]3C2)n1`, the INHIBITION is 18.8%. Next, `C[C@@H]1C[C@H](C(F)(F)F)n2nc(C3CCN(S(=O)(=O)N(C)C)CC3)cc2N1`: -2.11%; `CCN1CCC(CC(=O)NCCc2nc(C)c(Cl)s2)CC1`: 13%; `O=C(C1CC1)N1CCC2(CC1)CNCCO2`: 51.2%. Take `FC(F)(F)c1nc(NC2CCCC2)c2ccccc2n1`: the INHIBITION is listed as 88.4%.

Take `NC(=O)CNC(=O)c1ccc(CNCc2ccc(F)cc2F)cc1`: the INHIBITION stood at 54.5%. Next, `Cc1noc(C)c1CN(C)Cc1csc(-c2ccccc2F)n1`: 62.8%; `CC(OCC1CC1)C(=O)Nc1cccc(C(=O)Nc2ccccn2)c1` (stereo unspecified): 36.5%; `Cc1ccc(C(=O)N2CCCC(CNS(C)(=O)=O)C2)o1` (stereo unspecified): 26.4%.

With `COc1ccnc(NC(Cc2ccccc2)C(=O)N(C)C)n1` (stereo unspecified), the INHIBITION was found to be 8.7%. As for `Cc1ccc(NC(=O)Nc2c[nH]c(=O)[nH]c2=O)c(C)c1`, the figure is 50.8%; as for `CN(C)Cc1cnc2n1CCN(Cc1ccsc1)CC2`, 16.8%; as for `CN(C)C(=O)c1ccc(C2CCCN2C(=O)c2ccccc2N(C)C)s1` (stereo unspecified), 39.1%. Next, `CCN(CC)C(=O)[C@@H]1C[C@@H](NC(=O)c2ccn(C(C)(C)C)c2)CN1C`: 51.3%; `OC1CCN(C2CCN(Cc3cccc(Cn4cccn4)c3)CC2)CC1`: 24.9%.

Take `N#Cc1ccc(C(=O)N2CC[C@H]3[C@@H]2CCC(=O)N3c2cccnc2)cc1`: the INHIBITION is 23.9%.

As for `NC(=O)[C@@H]1CCCN1C(=O)c1cn(C/C=C/c2ccccc2)nn1`, the INHIBITION was determined as 57.1%.
